Assay results taken from the supplement of paper PMC11219838.
Unmarked numbers belong to inactive results.

Each molecule was assayed on Caenorhabditis elegans L1 (N2) (assay: survival and reproduction score of C. elegans L1 (0: 0-10 living worms, 1: 11-20, 2: 21-50, 3: >50, 4: overgrown) (score 0-4); higher = more worms, less nematicidal, active = 1 or less; extreme values may be limits of the assay). Conditions: 60 µM; 6 days; temperature: 20 °C.
Summary of the method: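 In liquid NGM with E. coli HB101, approximately 20 synchronized C. elegans N2 L1s per 96-well well were exposed to compound at 60 µM final (0.6% v/v DMSO) for 6 days at 20 °C with shaking at 200 rpm in sealed plates. Survival and reproduction were judged under a dissection microscope as an ordinal rating of living worms per well. Ratings went from 0 (0–10 worms) to 4 (overgrown, starved) and were averaged over two biological replicates.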

| SMILES | survival and reproduction score |
| --- | --- |
| COc1nc(C)ccc1-c1noc(-c2ccc(C)cc2)n1 | 4 |
| Clc1ccc(-c2noc(-c3ccc4c(c3)OCCO4)n2)cc1 | 4 |
| COC(=O)c1ccc(NC(=O)CSc2nnc(-c3ccc(Cl)cc3Cl)o2)cc1 | 4 |
| Cc1ccc(-c2nc(-c3ccccc3)no2)cc1C | 4 |
| COc1ccc(-c2nnc(SCC(=O)Nc3ccc(Cl)c(Br)c3)o2)cc1 | 4 |
| Fc1ccc(OCc2nc(-c3ccccc3)no2)cc1 | 3.5 |
| COc1ccccc1-c1nc(-c2ccccc2)no1 | 4 |
| CC1CC(C)CN(C(=O)CSc2nnc(-c3cccc(Cl)c3)o2)C1 (stereo not given) | 4 |
| COc1ccc(C)cc1NC(=O)CSc1nnc(-c2ccc(Br)cc2)o1 | 4 |
| Cc1ccc(-c2nnc(SCc3ccccc3C#N)o2)cc1 | 4 |
| COc1ccc(Cl)cc1NC(=O)CSc1nnc(-c2ccc(Br)cc2)o1 | 4 |
| CCN(CC)C(=O)CSc1nnc(-c2ccc(Br)cc2)o1 | 4 |
| Clc1cc(Cl)c(OCc2nc(-c3ccncc3)no2)cc1Cl | 4 |
| COc1ccc(-c2noc(COc3ccc4c(c3)CCCC4)n2)cc1 | 4 |
| CC(C)(C)c1ccc(OCc2nc(-c3ccncc3)no2)c(Br)c1 | 4 |
| Clc1cc(Br)ccc1OCc1nc(-c2ccncc2)no1 | 4 |
| COc1ccc(NC(=O)CSc2nnc(-c3ccccc3C)o2)cc1 | 4 |
| Cc1ccccc1OCc1nc(-c2ccc3c(c2)OCO3)no1 | 4 |
| C#CCOc1ccc(-c2nc(-c3ccccc3)no2)cc1 | 0 (active) |
| Cc1ccc(-c2noc(-c3cccc(Br)c3)n2)cc1 | 4 |
